Data taken from PubChem BioAssay (NCI).
About 83,000 compounds went through this panel and 20% of them were active in at least one assay; those are over-represented in the sample as a whole.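 Activity criterion: percent growth below 10, measured after cells in 96-well plates were exposed to a single compound concentration for 48 hours.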 Calls of active or inactive are those of the source.

Experiments:
Experiment in all cases: NCI-60 one-dose screen, 48 h (100 = growth as untreated, 0 = no growth, -100 = all killed)
Details in all cases: 10 µM
[1] = test system: SR leukemia
[2] = test system: RPMI-8226 leukemia
[3] = test system: OVCAR-8 ovarian
[4] = test system: OVCAR-5 ovarian
[5] = test system: OVCAR-4 ovarian
[6] = test system: SK-OV-3 ovarian
[7] = test system: IGROV1 ovarian
[8] = test system: OVCAR-3 ovarian
[9] = test system: HS 578T breast
[10] = test system: NCI/ADR-RES ovarian
[11] = test system: T-47D breast
[12] = test system: BT-549 breast
[13] = test system: MDA-MB-435 melanoma
[14] = test system: SW-620 colon
[15] = test system: MCF7 breast
[16] = test system: HCT-116 colon
[17] = test system: HCC-2998 colon
[18] = test system: KM12 colon

Measured: growth

COc1ccc(-c2nnc(SCC(=O)Nc3ccc(C(=O)/C=C/c4ccccc4)cc3)n2-c2ccccc2)cc1OC
inactive: [1] 57.5% | [2] 23.4% | [3] 51.3% | [4] 104% | [5] 62.5% | [6] 101% | [7] 87.4% | [8] 88.8% | [9] 83.1% | [10] 88.3% | [11] 72.9% | [12] 92.8% | [13] 86.1% | [14] 66.4% | [15] 36.4% | [16] 17% | [17] 110% | [18] 91.7%

N#CC1=C(N)Oc2cc(N)ccc2C1c1cccnc1 (stereo unspecified)
inactive: [1] 70.6% | [2] 106% | [3] 106% | [4] 103% | [5] 80.3% | [6] 93.7% | [7] 101% | [8] 96.6% | [9] 82.4% | [10] 96.2% | [11] 94.2% | [12] 88.4% | [13] 71.8% | [14] 90.1% | [15] 89.4% | [16] 88.3% | [17] 82.4% | [18] 89.7%

O=S(=O)(O)c1cccc(Nc2ccc3ccccc3c2)c1
inactive: [1] 92% | [2] 95.5% | [3] 92.4% | [4] 106% | [5] 99% | [6] 87.9% | [7] 84.4% | [8] 97.5% | [9] 96.6% | [10] 97.4% | [11] 89.9% | [12] 98.4% | [13] 106% | [14] 93.2% | [15] 99.5% | [16] 90.5% | [17] 104% | [18] 90.6%

COc1ccc(Nc2cnc3cc(NS(=O)(=O)c4ccc(C)cc4)ccc3n2)cc1
active: [13] 4.57%
inactive: [1] 30% | [2] 106% | [3] 82.1% | [4] 95.9% | [5] 86.5% | [6] 88% | [7] 65.5% | [8] 79.8% | [9] 82.7% | [10] 73.1% | [11] 94.4% | [12] 98.1% | [14] 59.9% | [15] 61.6% | [16] 79.6% | [17] 93.6% | [18] 71.3%

O=C1c2ccccc2C(=O)c2c1ccc1c(=O)n(-c3ccccc3C(F)(F)F)nnc21
active: [3] 9.15% | [5] 1.52% | [7] -27.9% | [8] -17.6% | [10] -16.4% | [13] -89.5% | [15] -51.7% | [16] -5.21%
inactive: [1] 31.1% | [2] 18% | [4] 34.2% | [6] 69.9% | [9] 73.1% | [11] 15.8% | [12] 52.8% | [14] 11.4% | [17] 28.9% | [18] 27.2%

Cc1ccc(C(=O)C2C(=O)C3CCC2C3)cc1 (stereo unspecified)
inactive: [1] 129% | [2] 99.3% | [3] 100% | [4] 99% | [5] 102% | [6] 107% | [7] 113% | [8] 107% | [9] 106% | [10] 99.3% | [11] 108% | [12] 105% | [13] 100% | [14] 104% | [15] 97.5% | [16] 108% | [17] 106% | [18] 107%

CC(=O)Nc1cc2c(cc1Cl)Cc1cc(Cl)ccc1-2
inactive: [1] 80.1% | [2] 111% | [3] 88.2% | [4] 83.7% | [5] 83.9% | [6] 96% | [7] 72.4% | [8] 103% | [9] 78.6% | [10] 97% | [11] 29.2% | [12] 99.2% | [13] 98.4% | [14] 97.5% | [15] 40.1% | [16] 99.3% | [17] 65.6% | [18] 87.4%

C=CCN(CC=C)C(=O)[C@H](CC)[C@@H]1CC[C@@H](C)[C@@H]([C@H](C)[C@@H](O)[C@@H](C)C(=O)[C@H](CC)C2O[C@]3(C=CC(=O)[C@]4(CC[C@@](C)([C@H]5CC[C@](O)(CC)[C@H](C)O5)O4)O3)[C@H](C)C[C@@H]2C)O1 (stereo partly specified)
active: [2] -23% | [15] 8.84%
inactive: [1] 49.1% | [3] 32.4% | [4] 32.8% | [5] 42.7% | [6] 41% | [7] 43.5% | [8] 29.8% | [9] 33.9% | [10] 16.8% | [11] 18.2% | [12] 54.8% | [13] 40.7% | [14] 24.8% | [16] 13.9% | [17] 26.5% | [18] 48.8%

C/C(=N\O)c1ccc(NC(=O)CSc2nnc(-c3ccccc3)n2-c2ccccc2)cc1
inactive: [1] 106% | [2] 91.2% | [3] 84.7% | [4] 86.2% | [5] 87.3% | [6] 39.3% | [7] 76.7% | [8] 81.4% | [9] 62.5% | [10] 90.8% | [11] 79.6% | [12] 20.9% | [13] 100% | [14] 83.1% | [15] 104% | [16] 28.6% | [17] 91.1% | [18] 73.3%

NS(=O)(=O)Oc1ccc2c(ccn2C(=O)C23CC4CC(CC(C4)C2)C3)c1
inactive: [1] 111% | [2] 110% | [3] 105% | [4] 105% | [5] 104% | [6] 121% | [7] 110% | [8] 117% | [9] 109% | [10] 95.5% | [11] 112% | [12] 105% | [13] 106% | [14] 103% | [15] 120% | [16] 102% | [17] 101% | [18] 107%

C(=N\Nc1ncnc2sc3c(c12)CCNC3)/c1cccc2ccccc12
active: [2] -30.1% | [14] 2.91% | [16] 8.77%
inactive: [1] 22% | [3] 58.2% | [4] 89.8% | [5] 42.7% | [6] 103% | [7] 89.9% | [8] 113% | [9] 96.8% | [10] 75.4% | [11] 103% | [12] 92.5% | [13] 97.7% | [15] 37.8% | [17] 92.6% | [18] 82.4%

CS(=O)(=O)c1nccc(-c2c(-c3cccc(OCc4ccc(F)cc4)c3)nc3sccn23)n1
inactive: [1] 38.6% | [2] 71.7% | [3] 86.3% | [4] 102% | [5] 65.1% | [6] 60.7% | [7] 49.7% | [8] 88.3% | [9] 73.4% | [10] 89.4% | [11] 71.6% | [12] 41.7% | [13] 81.3% | [14] 48.4% | [15] 69.5% | [16] 46.4% | [18] 38.9%
active: [17] -16.3%

CCCCc1oc2ccccc2c1C(=O)c1cc(I)c(OCCN(CC)CC)c(I)c1
active: [1] -51.8% | [2] -29.5% | [3] -10% | [4] -36% | [6] -38.1% | [9] -19.3% | [10] -20.3% | [11] 7% | [12] -50% | [13] -56.2% | [14] -96.3% | [15] -67% | [16] -61.4% | [17] -88.5% | [18] -47.6%
inactive: [5] 10.3% | [7] 29.5% | [8] 12%

COc1ccc2c(c1)C(=O)/C(=C/c1ncc([N+](=O)[O-])n1C)O2
inactive: [2] 105% | [11] 92%
active: [1] 9.33% | [3] -18.2% | [4] 1.74% | [5] -6.9% | [6] -21.7% | [7] -30.4% | [8] -18% | [9] -9.93% | [10] -0.383% | [12] -18.7% | [13] -63.2% | [14] -41% | [15] 5.2% | [16] -10.7% | [17] -64.1% | [18] -36.3%

CN1CCN(c2cc3c(cc2F)c(=O)c(C(=O)O)cn3-c2ccc(F)cc2)CC1
inactive: [1] 96.4% | [2] 101% | [3] 96.8% | [4] 106% | [5] 102% | [6] 109% | [7] 103% | [8] 102% | [9] 99.6% | [10] 90.1% | [11] 99.9% | [12] 92.4% | [13] 103% | [14] 98% | [15] 104% | [16] 95.5% | [17] 106% | [18] 99%

O=C1/C=C/[C@@H](O)[C@@H]2C[C@@H](O)C[C@H]2/C=C/CCC[C@@H](C(F)(F)F)O1
inactive: [1] 102% | [2] 97.7% | [3] 83.2% | [4] 107% | [5] 75.3% | [6] 96% | [7] 105% | [8] 69.8% | [9] 74.2% | [10] 92.5% | [11] 82.3% | [12] 123% | [13] 93.5% | [14] 93.9% | [15] 67.1% | [16] 109% | [17] 107% | [18] 99.3%

O=C(Nc1ccc2c(O)cc(S(=O)(=O)O)cc2c1)c1ccc([N+](=O)[O-])cc1
inactive: [1] 60.9% | [2] 92.9% | [3] 88.9% | [4] 101% | [5] 103% | [6] 82.7% | [7] 102% | [8] 104% | [9] 103% | [10] 100% | [11] 86% | [12] 94.3% | [13] 106% | [14] 100% | [15] 96.3% | [16] 94.1% | [17] 108% | [18] 97.2%
